Only some compounds are listed: those with a hit (about 7.4% of all), similar ones and a draw of the others.
NPC1 prom act: activates the NPC1 promoter. Huh7 NPC1 promoter luciferase reporter, 24 h. Potency, µM (highest dose often 9.22 µM), inactives show top-dose activation, hits mostly activators. hit rate 2.4% among 320,000. AID 485313; note: % of control where 0% means no effect; nearly all actives have a fitted effect of over 60% in size
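Stably transfected Huh7 (NPC1 promoter→luciferase), 1500 cells/well in Opti-MEM + 10% FBS, 2 h settle, then compound 24 h at 37 °C. Luminescence after 10 min with Amplite reagent.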
Rab9 prom act: activators of Rab9 promoter. hit rate 2.8% among 320,000. Huh7 Rab9 promoter-luciferase reporter, luminescence, 24 h. Potency, µM (series often up to 9.22 µM), without a hit: top-dose activation, negative = inhibition, usual class: activators; note: % of control where 0% means no effect; nearly all actives have a fitted effect of over 60% in size
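Promoter activation is measured as luciferase luminescence in Huh7 cells stably transfected with a Rab9 promoter–luciferase construct, following 24 h compound exposure at 37 °C and 10 min reagent incubation at ambient temperature.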
SMN2 splice enh: SMN2 splice variant enhancement; HEK293 SMN2-luciferase splicing reporter, luminescence, 30-36 h; AID 1458; Potency, µM (titrated, usually from 46.1 µM), for the others: at the highest dose activity change, positive = activation, hits mostly activators; hit rate 2.8% among 210,000; note: % of control where 0% means no effect; nearly all actives have a fitted effect of over 55% in size
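HEK293 cells carry an SMN2 minigene-luciferase reporter in which exon 7 inclusion puts luciferase in frame. Cells were seeded at 2000 cells/well, attached for 10-12 hours, then exposed to compounds for 30-36 hours at 37C before ONE-Glo luminescence.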
ELG1 genotoxic: induces genotoxicity in HEK293T cells with luciferase-tagged ELG1; Potency, µM (highest dose often 46 µM), for inactives: top-dose activity change, positive = activation, hits mostly activators; hit rate 1.3% among 330,000; HEK293T ELG1-luciferase reporter, luminescence, 16 h; note: % of control where 0% means no effect; nearly all actives have a fitted effect of over 60% in size
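Cells (2,000/well) expressing the ELG1-luciferase fusion are dosed by pin tool and kept 16 hr at 37 °C, 5% CO2. Signal comes from ONE-Glo luciferase reagent after 30 min at room temperature.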
FLuc counter: firefly luciferase modulation, counter-screen for miR-21 project. purified FLuc, Km substrates, luminescence inhibition. Potency, µM (doses to about 57.5 µM), inactives show top-dose activity change, negative = inhibition, most hits filed as inhibitors. hit rate 6.9% among 360,000;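 note: plate controls were vehicle for no effect and reference inhibitor for full effect; nearly all actives have a fitted effect of over 55% in size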
Target sequence (P08659 whole entry, looked up): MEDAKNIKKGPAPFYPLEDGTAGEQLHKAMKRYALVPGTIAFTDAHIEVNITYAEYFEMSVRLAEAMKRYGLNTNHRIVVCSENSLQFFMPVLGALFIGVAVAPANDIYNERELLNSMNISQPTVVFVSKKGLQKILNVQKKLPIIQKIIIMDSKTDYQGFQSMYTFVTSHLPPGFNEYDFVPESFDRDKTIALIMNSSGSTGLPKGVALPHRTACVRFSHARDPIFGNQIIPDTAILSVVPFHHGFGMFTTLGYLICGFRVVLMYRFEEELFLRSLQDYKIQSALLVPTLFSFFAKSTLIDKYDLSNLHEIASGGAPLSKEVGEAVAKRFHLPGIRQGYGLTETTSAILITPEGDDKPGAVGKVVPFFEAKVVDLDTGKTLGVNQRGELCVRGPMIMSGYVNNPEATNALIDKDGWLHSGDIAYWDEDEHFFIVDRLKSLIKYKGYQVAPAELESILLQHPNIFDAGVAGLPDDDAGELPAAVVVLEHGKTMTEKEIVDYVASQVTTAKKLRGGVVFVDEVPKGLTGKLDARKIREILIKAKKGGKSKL
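Purified P. pyralis luciferase (10nM final) with 10uM D-luciferin and 10uM ATP (Km levels) in 50mM Tris acetate pH 7.5, 10mM Mg acetate, 0.01% Tween-20, 0.05% BSA; qHTS 6-point titration, ~60 µM downward; luminescence read.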
KinaseGlo FLuc: blocks Kinase-Glo luciferase, a counter-screen artifact; Potency, µM (highest dose often 38.3 µM), for inactives: at the highest dose activity change, negative = inhibition, hits mostly inhibitors; Q27757; hit rate 0.28% among 200,000; Kinase-Glo luciferase, ATP luminescence, 8 min; note: % is set by controls: 0 for no effect and ±100 for the full control effect; nearly all actives have a fitted effect of over 60% in size
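Luminescence was the read-out, taken after 8-minute incubation at ambient temperature. Luciferase turned over luciferin with 10 uM ATP in imidazole pH 7.2 buffer containing KCl, MgCl2, Tween 20 and BSA.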
An asterisk follows results filed as active; ? = inconclusive; . = no result given; [ ] = another dose, or the depositor's remark. Calls come from the whole dose curve; as a rule, active = well fitted curve in the direction sought with a large enough effect; inconclusive = small, poorly fitted or top-dose-only effect, or another doubt; inactive = no such curve, though single readings can be large; an effect the other way counts as inactive or inconclusive. Potency is the fitted concentration of half-maximal effect.

SMILES	NPC1 prom act	Rab9 prom act	SMN2 splice enh	ELG1 genotoxic	FLuc counter	KinaseGlo FLuc
Cc1cc(NC(=O)/C=C/c2ccccc2)no1	?	2.8µM*	?	?	12µM*	-5%
CCOC(=O)Cc1csc(NC(=O)Nc2cccc(Cl)c2)n1	0%	-3%	-40%	0%	5.4µM*	0%
COc1ccc2c(c1)c1c(c(=O)n(CCc3ccccc3)c(=O)n1Cc1ccc(Cl)cc1)n2C	.	.	.	.	-2%	.
CC(C)CCN1C(=O)c2ccccc2CC1(C)C(=O)NC1CCCCC1 (stereo not given)	.	.	15%	.	0%	.
CC1CCc2onc(C(=O)N3CCN(c4ccccc4)CC3)c2C1 (stereo not given)	.	.	.	.	5%	.
CCN1CCN(c2ccc(NC(=O)c3cc4ccccc4cc3OC)cc2C)CC1	29%	?	.	?	8.5µM*	.
COc1ccc2cc(CNc3ccc(C)cc3)c(=O)n(CC(=O)Nc3cccc(Cl)c3C)c2c1	.	.	.	.	-2%	.
CCN1/C(=C\C=C2\C(=O)N(c3ccccc3)C(=S)N2C)Sc2ccccc21	-5%	-1%	-41%	2%	-18%	?
Cc1ccc(NC(=O)c2ccc3c(O)c(S(=O)(=O)c4ccccc4)c(=O)[nH]c3c2)cc1Cl	.	.	.	.	11µM*	.
O=C(CCl)Nc1ccc2c(c1)OCO2	-10%	-10%	-59%	-10%	-7%	0%
COc1ccc(C(=O)CSc2ccc(-c3ccccc3)nn2)cc1	0%	-5%	11%	-1%	-16%	6%
OC[C@H]1O[C@@H](Oc2cc(O)cc(/C=C/c3ccc(O)cc3)c2)[C@H](O)[C@@H](O)[C@@H]1O	4%	3%	.	.	19µM*	.
O=C(O)c1ccc(Cn2nnc3sc4c(c3c2=O)CCCC4)cc1	29%	?	5%	?	13µM*	-1%
COCCCN=C1NN=C(c2cc(C)n(Cc3ccco3)c2C)CS1	6.3µM*	10%	?	3.3µM*	2.7µM*	0%
Cc1nc(-c2ccccc2Cl)sc1C(=O)/C=C/N(C)C	3.2µM*	1.8µM*	?	?	17µM*	1%
N#Cc1ccccc1OCCN1C(=O)c2ccccc2C1=O	26%	29%	.	13µM*	?	-8%
C=CCNC(=O)c1ccccc1NC(=O)Nc1ccccc1	7%	18%	19%	6%	19µM*	-17%
Cc1ccc(NC(=O)c2cc3c(s2)CCCC3)cc1S(=O)(=O)Nc1ccccc1Cl	-7%	-5%	-60%	-8%	17µM*	0%
Cc1ccc(NC(=O)/C=C/c2ccc3c(c2)OCO3)cc1S(=O)(=O)N1CCOCC1	-3%	-17%	-51%	-11%	11µM*	3%
O=C(O)CSc1cc(C(=O)c2ccccc2O)cn2c(=O)c3c(-c4ccccc4)csc3nc12	-4%	1%	-2%	0%	15µM*	-1%
CCOc1ncccc1C(=O)OCc1ccc(Cl)cc1	5%	-3%	5%	0%	?	3%
CCCCn1c(=S)[nH]c2cc(S(=O)(=O)N3CCOCC3)ccc21	.	.	.	0%	.	.
CCc1ccc(NC(=O)c2cccc(N3CCCS3(=O)=O)c2)cc1	.	.	.	.	12µM*	.
CCc1cc2c(SCC(=O)c3ccccc3)ncnc2s1	20%	2%	8.9µM*	?	?	-3%
CC(=O)/C=C\C1[C@]2(C)CCCC(C)(C)C2CC[C@@]1(C)O (stereo not given in full)	.	.	-7%	.	.	-3%
SMILES	NPC1 prom act	Rab9 prom act	SMN2 splice enh	ELG1 genotoxic	FLuc counter	KinaseGlo FLuc
Cn1c(CCCOc2ccc(Cl)cc2Cl)nnc1SCC(=O)Nc1cccc(F)c1	0%	11%	-6%	0%	4.8µM*	0%
O=C(N/N=C/c1ccncc1)c1cccs1	19%	10%	.	?	?	.
CCc1ccc(NC(=O)CC2C(=O)N(c3cccc(C)c3)C(=O)N2CCC(C)C)cc1 (stereo not given)	.	.	.	.	-5%	.
Nc1nc(SCc2ccc(Cl)cc2)ns1	19%	15%	4%	17%	?	-2%
C/C(=N\OCc1nc2ccccc2c(=O)n1/N=C/c1cc([N+](=O)[O-])ccc1O)c1ccccc1	16%	13%	.	17%	24µM*	.
Cc1nnc(SCC(=O)Nc2cccc(S(=O)(=O)N3CCCCC3)c2)s1	-7%	-3%	.	-1%	.	.
Cc1cc(N2CCOCC2)n2ncc(-c3ccc(Cl)cc3)c2n1	2.2µM*	0.63µM*	.	?	0.6µM*	.
Cc1cc(C)c2c(N)c(C(=O)N/N=C/c3ccccc3)sc2n1	1.8µM*	1.8µM*	.	?	3.4µM*	.
O=C(Nc1ccc(N2CCCC2)cc1)c1cccc(Cl)c1	0.32µM*	0.25µM*	.	1.2µM*	0.67µM*	.
Cc1ccc(C)c(S(=O)(=O)c2cn(Cc3ccccc3)c3cc(N4CCCC4)c(F)cc3c2=O)c1	.	.	.	.	1%	.
COc1ccc(N/C=C/C(=O)c2ccc3c(c2)OCO3)cc1OC	28%	?	17%	?	2.7µM*	-1%
CCOC(=O)CCSc1nc(C)c2cc(OC)ccc2n1	?	?	12%	?	13µM*	-1%
CCCC(=O)NCCc1c(I)[nH]c2ccc(OC)cc12	.	.	-20%	.	.	.
O=C1CC(c2nc(-c3ccc(Cl)cc3)no2)CN1c1ccc2c(c1)OCCO2 (stereo not given)	.	.	.	.	-12%	.
CCOC(=O)c1c(C)c(C(=O)NCCc2ccccc2)c(C)n1C	?	3.5µM*	16µM*	?	?	1%
Nc1nc(-c2cc(-c3cccc4ccccc34)nc(N)n2)cc(-c2cccc3ccccc23)n1	.	.	3%[9.22 µM]	.	.	-3%[7.66 µM]
Cc1cccc(N2CCN(c3ncnc4c3nc3n4CCCCC3)CC2)c1C	.	.	.	.	2%	.
O=C(NNC(=O)c1ccc2ccccc2c1O)c1cccs1	12%	15%	.	8%	27µM*	.
COc1ccccc1/C=C/C(=O)c1ccc(Cl)cc1	?	13%	-19%	?	7.6µM*	-4%
O=C(O)c1ccc(N[C@@H]2OC[C@@H](O)[C@@H](O)[C@@H]2O)cc1	.	.	11%	.	.	-2%
O=C(CCc1ccccc1)NC(=S)Nc1cccc(C(=O)O)c1	1.4µM*	3.2µM*	.	?	4.8µM*	.
Clc1cccc(N/N=C/c2ccncc2)c1	26%	?	?	?	17µM*	-4%
CCOC(=O)c1sc2nc3c(SCC(=O)O)cc(C(=O)c4ccccc4O)cn3c(=O)c2c1C	18%	13%	19%	2%	2.4µM*	-10%
CCOC(=O)c1c(C)oc2ncnc(N3CCN(c4ccccc4)CC3)c12	.	.	.	.	-10%	.

Bioassay records from PubChem.
